SARS PLP yeast = qHTS of Yeast-based Assay for SARS-CoV PLP; S. cerevisiae expressing SARS-CoV PLpro, growth rescue; Potency, µM (top dose mostly 32.9 µM), usual class: activators; hit rate 0.19% among 330,000; calls by dose curve; also: nearly all actives have a fitted effect of over 55% in size
NS1 function inh = qHTS Assay for Inhibitors of Influenza NS1 Protein Function. Potency, µM (titrated, usually from 46.1 µM). hit rate 0.4% among 270,000; calls by dose curve; also: actives are rising curves; nearly all actives have a fitted effect of over 50% in size
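OD600 was taken as the measure of yeast growth restored by compound in an NS1-expressing S. cerevisiae strain. Cells had been washed out of glucose medium and diluted 1:100 into galactose -URA medium, pH 6.0.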
Pf growth 48h = Primary qHTS for delayed death inhibitors of the malarial parasite plastid, 48 hour incubation | Potency, µM (highest dose often 28.7 µM), most hits filed as inhibitors | hit rate 5.9% among 310,000 | P. falciparum luciferase growth in erythrocytes, 48 h | AID 504832, 2011
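Luciferase-expressing parasites in RBCs, 2% Hct / 0.1% parasitemia final; RPMI 1640 + 0.5% Albumax; 37 C, 5% CO2, one generation; luminescence read-out, lower signal = inhibition.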
Pf growth 96h = Primary qHTS for delayed death inhibitors of the malarial parasite plastid, 96 hour incubation | P. falciparum luciferase reporter growth, 96 h | Potency, µM (top dose mostly 28.7 µM), most hits filed as inhibitors | hit rate 6.9% among 320,000 | AID 504834, 2011
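Infected RBCs, 2% Hct / 0.05% parasitemia final; luciferase-reporter P. falciparum; cpd 96 h, 37 C, 5% CO2; luciferase detection reagent; luminescence.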
HCV inhibitor = qHTS Assay for Inhibitors of Hepatitis C Virus (HCV). Huh7.5.1 HCVcc-Cre infection, luciferase reporter, 44 h. Potency, µM (titrated, usually from 41.8 µM), usual class: inhibitors. hit rate 3.4% among 340,000. AID 651820, 2012
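Cells seeded at 1,000/well and cultured 4 h, then compounds added followed by HCVcc-Cre virus (~0.5 moi). After 44 h further culture, luciferase substrate was added, plates held 15 min at room temperature, and luminescence read for 15 sec.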
AMA1-RON2 inh = qHTS for Inhibitors of AMA1-RON; Towards Development of Antimalarial Drug Lead: Primary Screen; AlphaScreen AMA1-biotinylated RON2 peptide binding; Potency, µM (doses to about 58.2 µM), actives largely listed as inhibitors; hit rate 0.2% among 360,000; also: nearly all actives have a fitted effect of over 45% in size
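AMA1 (3D7) with his tag at 25 nM final met compounds first, then biotinylated RON2 peptide at 25 nM; detection used donor plus acceptor beads, 10 µg/mL apiece, read by AlphaScreen after 30 min at room temperature.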
Of the large screens only hits and unclear results are named; the others gave an inactive call. This is a sample that favours compounds with a hit; in the whole collection about 12% have one here. Unless noted, calls follow the shape of the dose curve; as a rule, active = well fitted curve in the direction sought with a large enough effect; inconclusive = small, poorly fitted or top-dose-only effect, or another doubt; inactive = no such curve, though single readings can be large; an effect the other way counts as inactive or inconclusive.

CCOC(=O)c1ccccc1NC(=O)COC(=O)c1cc([N+](=O)[O-])ccc1N1CCOCC1	Pf growth 48h inconclusive, Pf growth 96h inconclusive, HCV inhibitor 2.2µM, AMA1-RON2 inh inconclusive (no result: NS1 function inh)
Cc1ccc(NS(=O)(=O)c2cc(NC(=O)c3ccc4c(c3)NC(=O)CS4)ccc2C)c(C)c1	Pf growth 48h inconclusive, Pf growth 96h inconclusive, HCV inhibitor 11µM
N=c1c2c(ncn1CCN1CCOCC1)Oc1ccc3ccccc3c1C2c1ccccc1 (stereo not drawn)	Pf growth 96h 4.65µM (no result: Pf growth 48h)
Cc1ccc(S(=O)(=O)N2CCOCC2)cc1NC(=O)COc1ccc(C(=O)c2ccccc2)cc1	Pf growth 48h inconclusive, Pf growth 96h inconclusive, HCV inhibitor 10µM (no result: NS1 function inh)
COc1ccc(S(=O)(=O)N2CCCCC2)cc1NC(=O)CN1CCN(C(C)=O)CC1	Pf growth 48h inconclusive (no result: NS1 function inh)
O=C(c1ccc(N2CCN(C3CC(=O)N(Cc4cccs4)C3=O)CC2)cc1)c1cccnc1 (stereo not drawn)	Pf growth 48h inconclusive, Pf growth 96h inconclusive, HCV inhibitor 12.6µM (no result: NS1 function inh)
COc1ccc2cc(C(c3nnnn3C(C)(C)C)N3CCc4ccccc4C3)c(=O)[nH]c2c1 (stereo not drawn)	Pf growth 48h inconclusive, Pf growth 96h inconclusive, HCV inhibitor inconclusive (no result: AMA1-RON2 inh)
COC(=O)c1cc(S(=O)(=O)N2CCCC2=O)c(Cl)cc1Cl	Pf growth 48h inconclusive, Pf growth 96h 10.4µM
COC(=O)C(CC(=O)c1ccc(Br)cc1)n1ccnc1 (stereo not drawn)	Pf growth 48h inconclusive, HCV inhibitor 1.3µM (no result: AMA1-RON2 inh)
COc1ccc(Nc2nc(-c3ccccc3O)nc3ccccc23)cc1	Pf growth 48h inconclusive, Pf growth 96h inconclusive, HCV inhibitor inconclusive
Cc1cccc(CN2CCN(C(=O)CN(C)C(C)C(=O)Nc3ccc(C(N)=O)cc3)CC2)c1 (stereo not drawn)	none (no result: NS1 function inh)
CC(C)Oc1ccc(S(=O)(=O)N2CCOCC2)cc1NC(=O)C1=NN(c2ccccc2)C(=O)CC1	Pf growth 48h 3.7µM, Pf growth 96h 1.65µM, HCV inhibitor inconclusive (no result: NS1 function inh)
COc1ccc(Cn2c(O)c(/C=N/NC(=O)c3cccnc3)c3ccccc3c2=O)cc1	SARS PLP yeast inconclusive, Pf growth 48h 13µM, Pf growth 96h 5.2µM, HCV inhibitor inconclusive (no result: NS1 function inh)
Cc1cc(=O)[nH]c(SCC(=O)N(CCC#N)c2ccccc2)c1C#N	none (no result: NS1 function inh)
NC(=O)[C@H]1CC2(CC(c3cccc(NC(=O)CC(c4ccccc4)c4ccccc4)c3)=NO2)CN1C(=O)C(c1ccccc1)c1ccccc1 (stereo partly drawn)	NS1 function inh inconclusive, Pf growth 48h 10µM, Pf growth 96h 13µM
Cc1nc2ccc(NS(=O)(=O)c3c(C)c(C)cc(C)c3C)cc2s1	Pf growth 48h inconclusive, HCV inhibitor 16µM (no result: SARS PLP yeast)
CCSC1=C(C#N)C(c2cccs2)C(C(=O)OC)=C(C)N1 (stereo not drawn)	none (no result: Pf growth 48h)
CCC1c2ccccc2C(=O)C1C(N)=O (stereo not drawn)	none (no result: SARS PLP yeast, NS1 function inh, Pf growth 48h, Pf growth 96h)
CCOc1cc([N+](=O)[O-])c2nc(N)sc2c1	HCV inhibitor inconclusive
CCOC(=O)Cc1ccc(NC(=O)c2ccccc2Br)cc1	none
C/C(=N\Nc1nnc(-c2ccccc2)c(-c2ccccc2)n1)c1cccc([N+](=O)[O-])c1	none
CCN(CC)CCNC(=O)c1ccc(NC(=O)c2cn(-c3ccccc3)nc2-c2cccs2)cc1	Pf growth 48h 12µM, Pf growth 96h inconclusive, HCV inhibitor 11µM
Oc1ccc(Cl)cc1-c1cc(-c2cccc(Br)c2)n[nH]1	Pf growth 48h 2.9µM, HCV inhibitor 11µM (no result: Pf growth 96h)
COc1ccc(C(C(=O)NCc2ccccc2)N(Cc2ccco2)C(=O)c2snc(C(N)=O)c2N)cc1OC (stereo not drawn)	Pf growth 48h 10.4µM, HCV inhibitor inconclusive
CC1=C(C(=O)N(C(C)C)C(C)C)CC(CC(=O)NCc2cccs2)C(=O)N1CCC1=CCCCC1 (stereo not drawn)	none (no result: SARS PLP yeast, NS1 function inh, Pf growth 48h, Pf growth 96h, HCV inhibitor)
CO/N=C(/C(=O)N[C@@H]1C(=O)N2C(C(=O)O)=C(COC(N)=O)CS[C@H]12)c1ccco1	Pf growth 48h 15µM, Pf growth 96h 17µM (no result: SARS PLP yeast, NS1 function inh, HCV inhibitor, AMA1-RON2 inh)
Cc1cc(C=O)c(C)n1-c1cccc(C(=O)O)c1	none
COc1ccc(-c2ccc(OC)c([C@H]3[C@@H]4C=CCC[C@@]4(C)C(=O)N3Cc3ccccc3)c2)cc1OC	Pf growth 48h 8.28µM, Pf growth 96h 11.7µM, AMA1-RON2 inh inconclusive
NC(=O)c1nn2c(C(F)(F)F)cc(-c3ccccc3)nc2c1Br	Pf growth 96h inconclusive, HCV inhibitor 0.89µM (no result: SARS PLP yeast)

Screening data from PubChem BioAssay.
